# This is part of a sample that, as a whole, favours compounds with a hit. Of some 83,000 tested, about 20% had one in any assay.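 How to read the values: 0–100, growth inhibition (40 = 60% inhibited); 0, no net growth; -100 to 0, cell death (-40 = 40% of starting cells died; -100 = all dead).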 A number with no mark means an inactive call. Active and inactive are the calls of the source. Rule for the calls: active = growth percent below 10; inactive = the rest.
# What was measured:
# Experiment in all cases: NCI-60 one-dose screen, 48 h (100 = growth as untreated, 0 = no growth, -100 = all killed)
# Conditions in all cases: 10 µM unless noted
# NCI-H23 lung = system: NCI-H23 lung
# NCI-H226 lung = system: NCI-H226 lung
# NCI-H322M lung = system: NCI-H322M lung
# HOP-62 NSCLC = system: HOP-62 NSCLC
# NCI-H460 lung = system: NCI-H460 lung
# HOP-92 NSCLC = system: HOP-92 NSCLC
# 786-0 renal = system: 786-0 renal
# COLO 205 colon = system: COLO 205 colon
# DU-145 prostate = system: DU-145 prostate
# K-562 leukemia = system: K-562 leukemia
# MALME-3M melanoma = system: MALME-3M melanoma
# MDA-MB-231 breast = system: MDA-MB-231 breast
# RXF 393 renal = system: RXF 393 renal
# SF-268 CNS = system: SF-268 CNS
# SF-295 CNS = system: SF-295 CNS
# SF-539 CNS = system: SF-539 CNS
# UACC-257 melanoma = system: UACC-257 melanoma
# M14 melanoma = system: M14 melanoma
# A549/ATCC NSCLC = system: A549/ATCC NSCLC
Compound,growth (NCI-H23 lung),growth (NCI-H226 lung),growth (NCI-H322M lung),growth (HOP-62 NSCLC),growth (NCI-H460 lung),growth (HOP-92 NSCLC),growth (786-0 renal),growth (COLO 205 colon),growth (DU-145 prostate),growth (K-562 leukemia),growth (MALME-3M melanoma),growth (MDA-MB-231 breast),growth (RXF 393 renal),growth (SF-268 CNS),growth (SF-295 CNS),growth (SF-539 CNS),growth (UACC-257 melanoma),growth (M14 melanoma),growth (A549/ATCC NSCLC) [%]
C/C(=C\CCc1ccoc1)CC/C=C(\C)CCCN1CCOCC1,46.2%,70.6%,84.5%,69.1%,54.3%,57.4%,69.4%,40.9%,73.9%,20.6%,55.8%,43.7%,50.1%,72.6%,67.8%,78.2%,53.4%,62.6%,
COc1ccc(CCN2C(=O)CCC3=C2CCCC3=O)cc1OC,98.2%,105%,98%,95.3%,106%,78.2%,108%,88.6%,,106%,91.7%,89.9%,113%,136%,112%,103%,,99.1%,106
O=C(Oc1ccccc1)C(Br)C(Br)c1ccccc1 (stereo not given),112%,107%,179%,107%,109%,81.6%,98.3%,49.4%,-38.7% (active),-44.2% (active),,101%,98.2%,78.7%,130%,110%,93.9%,102%,91.9
COc1cccc2c1C(=O)c1c(O)c3c(c(O)c1C2=O)C[C@@](O)(C(C)=O)C[C@@H]3O[C@H]1C[C@H](N)[C@H](O)[C@H](C)O1,-67.3% (active),-33.1% (active),-19.9% (active),-50.2% (active),-3.01% (active),-28% (active),-9.97% (active),-85.8% (active),1.62% (active),-4.44% (active),-70.7% (active),-14.6% (active),-65.1% (active),-43.8% (active),-30.8% (active),-43.1% (active),-47.3% (active),-86.5% (active),
CCCCCCCCN(CCO)CCCCCCCC,103%,92.8%,96.1%,103%,106%,97%,101%,107%,112%,104%,,117%,93.2%,107%,,94.4%,94.3%,101%,99.7
COC(=O)[C@H]1[C@H]2C[C@@H]3c4[nH]c5cc(OC)ccc5c4CCN3C[C@H]2C[C@@H](OC(=O)/C=C/c2cc(OC)c(OC)c(OC)c2)[C@@H]1OC,93.5%,101%,88.6%,61.6%,48.6%,60.5%,58.9%,67.6%,40.8%,-2.87% (active),,65.1%,61%,68.6%,14.6%,71.8%,85%,71.5%,74.2
NC(=O)NS(=O)(=O)c1ccc(N2N=C(C(F)(F)F)CC2c2cc(C(F)(F)F)cc(C(F)(F)F)c2)cc1 (stereo not given),91.3%,101%,88.4%,103%,81.3%,49.8%,95.2%,99.8%,85.1%,57.7%,87.4%,91.6%,11.8%,67.8%,68.6%,89.5%,31.5%,79.7%,
O[N+]1=CC=CCC1=S.On1ccccc1=S.[Zn],-53.1% (active),-85.9% (active),-87.3% (active),-86.8% (active),-70.5% (active),-64.5% (active),-74.2% (active),-74.9% (active),-90.1% (active),-17.7% (active),-54.9% (active),-81.4% (active),-84.9% (active),-46.6% (active),-81.5% (active),-64.8% (active),-88.8% (active),-74.2% (active),
COc1ccc2nc(NC(=O)CN3CCn4c(nnc4C(F)(F)F)C3)sc2c1,91.6%,92.2%,98.5%,88.1%,99.5%,101%,96.9%,109%,106%,90.5%,106%,96.6%,91%,93.5%,92.5%,93.7%,99.5%,85.1%,

# Reference: PubChem BioAssay (NCI)
